This excerpt belongs to a sample that is enriched for hits.
DUX4 txn inh – DUX4-mediated transcription inhibition; 293T-iDUX4 ZSCAN4-Gaussia luciferase reporter, 24 h; active compounds read low; activity change, negative = inhibition, % (concentration not given with the values); 0.8% of 37,000 active;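 active means mean inhibition of at least 10% in the main channel, exceeding the control channel by a set limit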
Hits are given with their value; – = inactive; ! = not active in a repeat.

SMILES	DUX4 txn inh
OC[C@H]1[C@H](c2ccc(-c3ccccc3F)cc2)[C@@H]2CN(Cc3ccncc3)CCCCN12	–
Cc1ccccc1-c1ccc([C@@H]2[C@H]3CN(C(=O)Nc4cccc(F)c4)CCCCN3[C@H]2CO)cc1	-43
CCS(=O)(=O)N1CC(=O)N2[C@H](CO)[C@@H](c3ccc(-c4ccccc4C)cc3)[C@@H]2C1	–
COc1ccc(NC(=O)N2C[C@@H]3N[C@H](C2)C3c2ccc(-c3cccc(F)c3)cc2)cc1 (stereo partly specified)	–
C/C=C/c1ccc([C@@H]2[C@@H](CO)N(C(=O)C3CCCCC3)C23CN(C(=O)NC(C)C)C3)cc1	–
O=C(CN1CCOCC1)N1C[C@@H]2N[C@H](C1)C2c1ccc(/C=C/c2ccccc2)cc1 (stereo partly specified)	–
C[C@H]1CN([C@@H](C)CO)C(=O)CCCn2nncc2CO[C@@H]1CN(C)Cc1ccc(C(=O)O)cc1	–
COc1ccc2c3c([nH]c2c1)[C@H](CO)N(CC1CC1)CC31CN(C(=O)c2ccccc2)C1	-24
Cc1cccc(-c2ccc([C@H]3[C@@H](CO)N4CCCCN(Cc5ccncc5)C[C@@H]34)cc2)c1	–
C[C@@H]1CN([C@H](C)CO)C(=O)c2ccccc2-c2ccccc2CO[C@@H]1CN(C)Cc1ccc(C(=O)O)cc1	–
Cc1ccccc1-c1ccc(C2[C@H]3CNC[C@@H]2N3Cc2ccccn2)cc1 (stereo partly specified)	–
CC=Cc1ccc2n(c1=O)C[C@H]1[C@H](CO)[C@@H](C(=O)NC3CCC3)[C@@H]2N1C(=O)c1cnccn1 (mixture of isomers)	–
CCCC#Cc1ccc([C@H]2[C@@H](CO)N3CCCCN(Cc4ccncc4)C[C@@H]23)cc1	–
C[C@@H]1CN([C@@H](C)CO)C(=O)c2c(c3ccccc3n2C)-c2ccccc2CO[C@H]1CN(C)Cc1cccc2c1OCCCO2	-31
O=C1N[C@H](Cc2ccccc2)COCc2cn(nn2)CC[C@H]1Cc1ccc(-c2ccccc2)cc1	–
Cc1cccc(-c2ccc(C3[C@@H]4CN(C(=O)C5CCOCC5)C[C@H]3N4)cc2)c1 (stereo partly specified)	–
COc1ccc2c3c([nH]c2c1)[C@H](CO)N(C(=O)c1ccccc1)CC31CN(C(=O)CC2CC2)C1	–
Cc1ccccc1-c1ccc([C@@H]2[C@@H](CO)N3C(=O)CN(C(=O)Nc4ccccc4)C[C@H]23)cc1	–
COc1ccccc1CNC(=O)C[C@@H]1C[C@@H]2c3cc(NC(=O)CN(C)C)ccc3O[C@@H]2[C@@H](CO)O1	–
Cc1cccc(-c2ccc([C@@H]3[C@H]4CN(CCC(F)(F)F)CCCCN4[C@H]3CO)cc2)c1	-31
Cc1cccc(-c2ccc([C@H]3[C@@H](CO)N4C(=O)CN(C(=O)c5cnccn5)C[C@@H]34)cc2)c1	–
COC(=O)C[C@H]1CC[C@@H]2[C@H](COC[C@@H](O)CN2C(=O)Nc2cccc(F)c2)O1	–
CCCC#Cc1ccc([C@@H]2[C@H](CO)N3C(=O)CN(C(=O)c4ccccn4)C[C@@H]23)cc1	–
CO[C@H]1CN(C)C(=O)c2cc(NC(=O)CC(F)(F)F)ccc2OC[C@H](C)NC[C@@H]1C	–
COc1ccc2c3c([nH]c2c1)[C@H](CO)NCC31CN(C(=O)c2ccccc2)C1	–
SMILES	DUX4 txn inh
CCCNC(=O)N1[C@@H](CO)[C@H](c2ccccc2)C12CN(C(=O)c1cccnc1)C2	–
C[C@H](CO)N1C[C@H](C)[C@@H](CN(C)Cc2ccccc2C(F)(F)F)OCc2ccccc2-c2c(n(C)c3ccccc23)C1=O	-45.9
O=C(c1ccncc1)N1C[C@@H]2N[C@H](C1)C2c1ccc(/C=C/c2ccccc2)cc1 (stereo partly specified)	–
O=C1CNC[C@@H]2[C@H](c3ccc(C#CC4CCCCC4)cc3)[C@@H](CO)N12	–
CCNC(=O)[C@@H]1[C@@H](CO)[C@@H]2Cn3c(ccc(-c4ccc(OC)cc4)c3=O)[C@@H]2N1Cc1ccccc1	–
CCC(=O)N1CC2(CN(Cc3nccs3)C2)c2c(n(C)c3cc(OC)ccc23)[C@@H]1CO	–
CO[C@H]1CN(C)C(=O)c2cc(NC(=O)c3ccc(F)cc3)ccc2OC[C@H](C)NC[C@H]1C	–
C[C@@H]1CN([C@@H](C)CO)C(=O)CCCn2nncc2CO[C@H]1CN(C)Cc1ccc(C(=O)Nc2ccccc2N)cc1	-25.4
CO[C@H]1CN(C)C(=O)c2ccc(NC(C)=O)cc2OC[C@@H](C)N(Cc2cccnc2)C[C@@H]1C	–
CCC(=O)N1[C@H](CO)[C@@H](c2ccccc2)C12CN(Cc1nccs1)C2	–
Fc1ccccc1-c1ccc(C2[C@@H]3CN(Cc4ccccc4)C[C@H]2N3)cc1 (stereo partly specified)	-24!
O=C(C[C@@H]1CC[C@H](NC(=O)Nc2ccccc2F)[C@H](CO)O1)NCc1ccc(Cl)cc1	–
O=C(C[C@H]1CC[C@@H]2[C@H](COC[C@H](O)CN2S(=O)(=O)c2cccc(F)c2)O1)Nc1ccccc1	–
C[C@@H]1C(=O)N[C@@H](c2cccc(Cl)c2)CC=CC[C@H](C)Oc2ccccc2C(=O)N1C (mixture of isomers)	–
COc1ccc2c3c(n(C)c2c1)[C@H](CO)N(C(=O)CN1CCOCC1)CC31CCN(C(=O)CC2CC2)CC1	–
COc1ccccc1CN(C)C[C@@H]1OCc2ccccc2-c2c(n(C)c3ccccc23)C(=O)N([C@@H](C)CO)C[C@@H]1C	-32
CC(C)NC(=O)N1CC2(C1)[C@@H](c1ccccc1)[C@@H](CO)N2C(=O)C1CCC1	–
Cc1ccc(NC(=O)Nc2ccc3c(c2)C(=O)N(C)[C@H]2CC[C@@H](CC(=O)O)O[C@@H]2CO3)cc1	–
CN(C)C(=O)c1cccc(-c2ccc([C@@H]3[C@@H](CO)N4CCCCN(C(=O)C5CCC5)C[C@H]34)cc2)c1	–
c1ncc(-c2ccc(C3[C@@H]4CN(Cc5cocn5)C[C@H]3N4)cc2)cn1 (stereo partly specified)	–
O=C(C1CC1)N1CCCCN2[C@@H](CO)[C@H](c3ccc(-c4cccc(F)c4)cc3)[C@@H]2C1	–
N#Cc1cccc(-c2ccc(C3[C@@H]4CN(C(=O)Cc5ccncc5)C[C@H]3N4)cc2)c1 (stereo partly specified)	-26!
Cc1ccccc1-c1ccc([C@H]2[C@H]3CN(C(=O)Nc4cccc(F)c4)CCCCN3[C@H]2CO)cc1	–
COc1ccc(C#Cc2ccc([C@@H]3[C@@H](CO)N4CCCCN(C)C[C@H]34)cc2)cc1	–
C/C=C/c1ccc([C@@H]2[C@H]3CN(CCC(F)(F)F)CCCCN3[C@H]2CO)cc1	–
C[C@H](CO)N1C[C@H](C)[C@@H](CN(C)Cc2ccncc2)OCc2ccccc2-c2c(n(C)c3ccccc23)C1=O	–
O=C(C[C@@H]1CC[C@@H]2[C@H](COC[C@@H](O)CN2C(=O)c2cnccn2)O1)N1CCN(c2ccccc2)CC1	–
OC[C@@H]1[C@H](c2ccc(-c3cccc(F)c3)cc2)[C@H]2CN(CCC(F)(F)F)CCCCN12	-47
O=C(C[C@@H]1C[C@@H]2c3cc(NC(=O)Cc4ccncc4)ccc3O[C@@H]2[C@H](CO)O1)NCc1cc(F)ccc1F	–
